A short description of assay [1]: inhibitors of TNFa-induced NFkB p65 translocation, primary screen, imaging, HUVEC, MLSMR starter and 10KST1 sets (AID 438;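 active means inhibition above 20% together with a positive visual image hit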;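 further: compound added about 3h40 before a 20 min TNFalpha stimulation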;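 on inhibition: signal is the nuclear over cytoplasmic p65 intensity ratio per well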). As to conditions: HUVEC TNFa-induced p65 nuclear translocation; cell count: measured here: nuclei count (cytotoxicity indicator), at 2.08 µM; inhibition: at 2 µM, stronger effect = higher value, 0% TNFa-plus-vehicle, 100% no-TNFa wells.
Assay [2] in a line: reduction of polyQ htt aggregates in cells – imaging, exon1htt(103Q)mCFP cells, high-content imaging, primary screen (AID 483;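 active means visual image review flags a hit and inhibition of aggregation exceeds 20%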;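 further: compound exposure lasted 3 days before fixation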;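 on nuclei count: percent of the per-plate median nuclei count of sample wells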). Conditions: exon1htt(103Q)mCFP cell line, aggregate imaging, at 2 µM; inhibition of aggregation: stronger effect = higher value; nuclei count: measured here: cell count, toxicity.
The nature of assay [3]: endothelial E-selectin expression blockers – imaging, HUVEC, immunofluorescence, MLSMR starter and 10KST1 sets, primary screen (AID 487;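 active means visually confirmed hit in the image check and inhibition above 20%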;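 on inhibition: signal is fraction of cell area covered by stained E-selectin grains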;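 on nuclei count: 100% = median nuclei count of all wells on the same plate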). Conditions: HUVEC TNFalpha-induced E-selectin immunofluorescence imaging, at 2 µM; inhibition: stronger effect = higher value; nuclei count: measured here: cell number, toxicity.
In assay [4] the target is Voltage-gated potassium channel subunit beta-2 (Rattus norvegicus) (UniProt P62483). The experiment in a line: inhibitors of rat Kvbeta2 reductase activity – biochemical, NADPH fluorescence, primary screen (AID 622).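 Further: slope of raw intensity against log time taken from 70 to 1610 s.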 Conditions: recombinant KvBeta, 4-cyanobenzaldehyde reduction, at 10 µM, stronger effect = higher value.
Voltage-gated potassium channel subunit beta-2 (Rattus norvegicus), sequence (P62483 whole entry, looked up): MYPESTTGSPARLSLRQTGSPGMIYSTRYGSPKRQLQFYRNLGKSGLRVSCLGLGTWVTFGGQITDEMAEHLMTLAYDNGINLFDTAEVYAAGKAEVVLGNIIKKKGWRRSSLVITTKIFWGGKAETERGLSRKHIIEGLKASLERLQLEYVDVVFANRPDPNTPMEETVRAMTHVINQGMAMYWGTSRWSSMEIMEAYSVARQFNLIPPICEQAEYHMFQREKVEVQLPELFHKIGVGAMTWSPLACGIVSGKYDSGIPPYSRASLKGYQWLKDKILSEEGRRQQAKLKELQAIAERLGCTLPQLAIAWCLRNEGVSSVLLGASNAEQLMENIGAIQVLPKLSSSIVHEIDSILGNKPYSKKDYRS
For assay [5] the target is unchanged. As to the kind of experiment: enhancers of rat Kvbeta2 NADPH turnover – biochemical, NADPH fluorescence, primary screen (AID 623;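 active means NADPH fluorescence slope more negative than the mean of all samples by about 3 SD, 99.7% confidence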;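 further: fluorescence intensity change per second fitted from 20 to 320 s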). Conditions: Recombinant KvBeta, NADPH fluorescence decrease slope, 10 min; at 10 µM; stronger effect = lower value.
Assay [6] deals with Alpha-2C adrenergic receptor (Homo sapiens) (UniProt P18825). As to the kind of experiment: compounds altering alpha2C-coupled GIRK flux – cell-based, HEK293 alpha2C/GIRK1/2, thallium flux, primary screen (AID 624;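 active means fluorescence slope after compound addition differing from the mean of all screened samples at 99.7% confidence, in either direction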;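 further: slope of fluorescence ratio to pre-addition baseline per second over 15 to 24 s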). Conditions: thallium flux BTC fluorescence, at 10 µM, actives lie on both sides.
Alpha-2C adrenergic receptor (Homo sapiens), sequence (P18825 whole entry, looked up): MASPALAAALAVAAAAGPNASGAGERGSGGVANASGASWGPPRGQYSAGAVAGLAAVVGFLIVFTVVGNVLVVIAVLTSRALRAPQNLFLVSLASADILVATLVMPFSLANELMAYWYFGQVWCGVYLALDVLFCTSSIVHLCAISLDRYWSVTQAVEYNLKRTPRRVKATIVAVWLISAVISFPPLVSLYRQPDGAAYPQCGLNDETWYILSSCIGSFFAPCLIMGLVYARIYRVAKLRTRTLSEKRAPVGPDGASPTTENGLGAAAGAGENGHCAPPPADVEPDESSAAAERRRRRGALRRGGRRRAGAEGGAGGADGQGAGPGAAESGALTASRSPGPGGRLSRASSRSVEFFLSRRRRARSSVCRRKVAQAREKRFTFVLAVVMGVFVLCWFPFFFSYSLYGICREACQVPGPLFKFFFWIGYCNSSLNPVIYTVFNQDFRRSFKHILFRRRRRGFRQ
Assay [7] in a line: blockers of RIG-like receptor reporter activation – cell-based, Sendai virus stimulus, luciferase, 10K MLSCN set, TLR/RLR signaling modifier project, primary screen (AID 602276;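 active means inhibition at or above 50% at 10 µM; inactive means inhibition below 50%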;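 further: firefly luciferase from ISG56 promoter only with Renilla not read in this screen; 0% = Sendai virus plus DMSO and 100% = medium plus DMSO without virus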). As to conditions: HEK293 RL24 IRF3 luciferase reporter, at 10 µM, stronger effect = higher value. (In a reporter assay the amount or activity of a reporter protein is the signal.)
Assay [8] is described as follows: TLR3 IRF3 reporter activation blockers – cell-based, poly I:C stimulus, luciferase, 10K MLSCN set, primary screen (AID 602277;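 active means inhibition of the reporter signal at or above 50%; inactive means inhibition below 50%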). As to conditions: HEK293-TLR3 RL24 IRF3 luciferase reporter, at 10 µM, stronger effect = higher value.

Calls of active or inactive are those of the source.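 How the source made its calls, unless noted: active means fluorescence slope higher than the sample average by over 3 SD (cut at about -0.22 in these data, passing the limit was not always enough); inactive means the rest.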

What is called inhibition is the change of the read-out against control, counted positive when it falls. Consider `CC(=O)c1ccc2c3c(cccc13)C(=O)N(c1c(C)nn(C)c1C)C2=O`, for which the cell count in assay [1] was found to be 655. The inhibition in assay [1] was -4.4% (inactive); in assay [3], -14% (inactive); in assay [7], 6.92% (inactive); in assay [8], -10.1% (inactive). The inhibition of aggregation in assay [2] was -24.6% (inactive). The nuclei count in assay [2] worked out at 108%; in assay [3] it was 97.5%. Also, the fluorescence slope in assay [4] was -0.633 (inactive). For the same molecule, the NADPH fluorescence slope in assay [5] is -5.6e-06 (inactive). For the same molecule, the slope in assay [6] was 0.00453 (inactive).

On to `CC(C)c1nnc(NC(=O)Cc2cccs2)s1`, for which the cell count in assay [1] was 640. In addition, the inhibition is 3.4% (inactive) in assay [1], -47.3% (inactive) in assay [3], 0.388% (inactive) in assay [7] and 22.9% (inactive) in assay [8]. Also, in assay [2], the inhibition of aggregation was 8.9% (inactive). For the same molecule, the nuclei count in assay [2] came to 114%; in assay [3], 105%. Further, the fluorescence slope in assay [4] was -0.513 (inactive). Moreover, the NADPH fluorescence slope in assay [5] was -1.8e-05 (inactive). Moreover, in assay [6], the slope was 0.00736 (inactive).

On to `CN1C(=O)C(O)(CC(=O)c2ccc3c(c2)OCO3)c2ccccc21` (centres undefined), for which the cell count in assay [1] amounted to 340. In addition, the inhibition in assay [1] is 6% (inactive); in assay [3], -11.1% (inactive); in assay [7], 4.81% (inactive); in assay [8], 32.2% (inactive). For the same molecule, in assay [2], the inhibition of aggregation is -7.9% (inactive). The nuclei count came out at 105% in assay [2] and 108% in assay [3]. Moreover, the fluorescence slope in assay [4] is -0.457 (inactive). Also, the NADPH fluorescence slope in assay [5] was 6.3e-06 (inactive). Besides, in assay [6], the slope was 0.00347 (inactive).

As for `c1ccc(N=P(c2nc3ccccc3o2)(N2CCOCC2)N2CCOCC2)cc1`, the cell count in assay [1] worked out at 547. Moreover, the inhibition is -7.9% (inactive) in assay [1], -1.8% (inactive) in assay [3], 3.09% (inactive) in assay [7] and -19.6% (inactive) in assay [8]. For the same molecule, the inhibition of aggregation in assay [2] is 23.4% (inactive). In addition, the nuclei count in assay [2] came out at 87.6%; in assay [3] it was 107%. Besides, the fluorescence slope in assay [4] was -0.497 (inactive). For the same molecule, the NADPH fluorescence slope in assay [5] was -1.9e-05 (inactive). For the same molecule, the slope in assay [6] is 0.00625 (inactive).

For the molecule `COCCNC(=O)c1ccc(CS(=O)(=O)c2ccc(OC)cc2)o1`, the cell count in assay [1] turned out to be 636. Moreover, the inhibition is 4.1% (inactive) in assay [1], 5.3% (inactive) in assay [3], 9.76% (inactive) in assay [7] and 25.7% (inactive) in assay [8]. Further, the inhibition of aggregation in assay [2] was -4.8% (inactive). The nuclei count in assay [2] is 96.8%; in assay [3] it was 124%. Besides, the fluorescence slope in assay [4] is -0.583 (inactive). Also, the NADPH fluorescence slope in assay [5] is -5.4e-05 (inactive). Besides, in assay [6], the slope is 0.00675 (inactive).

With `NC(=O)C1CCN(C(=O)c2cc3n(n2)C(C(F)(F)F)CC(c2ccco2)N3)CC1` (centres undefined), in assay [1], the cell count was determined as 537. The inhibition in assay [1] was -5.4% (inactive); in assay [3] it was -83.5% (inactive); in assay [7] it was 18.6% (inactive); in assay [8], 24.2% (inactive). Further, in assay [2], the inhibition of aggregation was 2.5% (inactive). The nuclei count in assay [2] came to 93.4%; in assay [3] it was 100%. Moreover, the fluorescence slope in assay [4] was -0.543 (inactive). In addition, the NADPH fluorescence slope in assay [5] is 1.2e-05 (inactive). Moreover, the slope in assay [6] was 0.00594 (inactive).

Regarding `O=C(NCc1ccco1)c1c2c(nc3ccccc13)CCC2`, the cell count in assay [1] is 301. Further, the inhibition is -1.7% (inactive) in assay [1], -7.8% (inactive) in assay [3], 5.99% (inactive) in assay [7] and 7.89% (inactive) in assay [8]. Also, the inhibition of aggregation in assay [2] is 11.3% (inactive). Further, the nuclei count turned out to be 87.3% in assay [2] and 83.7% in assay [3]. The fluorescence slope in assay [4] is -0.494 (inactive). In assay [5], the NADPH fluorescence slope was -5.2e-05 (inactive). Also, the slope in assay [6] was 0.00639 (inactive).

As to `CC(Oc1ccccc1)C(=O)Nc1ccc(S(=O)(=O)NCC2CCCO2)cc1` (centres undefined), in assay [1], the cell count amounted to 377. Further, the inhibition in assay [1] was 5% (inactive); in assay [3], -84.8% (inactive); in assay [7], 20.7% (inactive); in assay [8] it was 98.9% (active). Also, in assay [2], the inhibition of aggregation is 17.7% (inactive). Moreover, the nuclei count is 81.9% in assay [2] and 99.2% in assay [3]. Further, the fluorescence slope in assay [4] was -0.411 (inactive). Also, in assay [5], the NADPH fluorescence slope was 1.4e-05 (inactive). Besides, in assay [6], the slope is 0.00888 (inactive).

Take `C=CCn1c(COc2ccc(CC)cc2)nnc1SC/C(O)=C(\C#N)c1nc2ccccc2[nH]1`: in assay [1], the cell count is 705. For the same molecule, the inhibition in assay [1] is -4.3% (inactive); in assay [3], -10.1% (inactive); in assay [7], 21.3% (inactive); in assay [8] it was 14.4% (inactive). Further, the inhibition of aggregation in assay [2] was 3.6% (inactive). Also, the nuclei count in assay [2] came to 101%; in assay [3], 108%. For the same molecule, the fluorescence slope in assay [4] is -0.379 (inactive). Besides, the NADPH fluorescence slope in assay [5] is 8.9e-06 (inactive). In addition, the slope in assay [6] is 0.0031 (inactive).

Take `Cc1c(NC(=O)C(C)Oc2ncnc3ccccc23)c(=O)n(-c2ccccc2)n1C` (centres undefined): in assay [1], the cell count is 547. Also, the inhibition in assay [1] was -1.7% (inactive); in assay [3], -5.8% (inactive); in assay [7], -7.59% (inactive); in assay [8], 19.3% (inactive). Further, the inhibition of aggregation in assay [2] was -8.5% (inactive). The figures for the nuclei count in assay [2] and in assay [3] were 78% and 111%, respectively. The fluorescence slope in assay [4] was -0.506 (inactive). In addition, the NADPH fluorescence slope in assay [5] was -5e-05 (inactive). The slope in assay [6] is 0.00757 (inactive).

Take `O=C(Nc1ccccc1C(=O)N1CCOCC1)c1cccc(S(=O)(=O)N2CCCC2)c1`: the cell count in assay [1] came out at 440. Also, the inhibition in assay [1] is -5.3% (inactive); in assay [3], -138% (inactive); in assay [7], 2.51% (inactive); in assay [8], 22.9% (inactive). Further, in assay [2], the inhibition of aggregation is 0.3% (inactive). Also, the nuclei count in assay [2] stood at 92.3%; in assay [3] it was 118%. Also, in assay [4], the fluorescence slope is -0.455 (inactive). In addition, in assay [5], the NADPH fluorescence slope was 4.9e-06 (inactive). In addition, the slope in assay [6] was 0.00695 (inactive).

With `O=C(O)Cc1ccccc1C(=O)O`, the cell count in assay [1] worked out at 685. The inhibition was -0.4% (inactive) in assay [1], -66.3% (inactive) in assay [3], 13.7% (inactive) in assay [7] and 11.2% (inactive) in assay [8]. The inhibition of aggregation in assay [2] was 0% (inactive). The results for the nuclei count in assay [2] and in assay [3] were 99.9% and 142%, respectively. Moreover, in assay [4], the fluorescence slope was -0.491 (inactive). For the same molecule, the NADPH fluorescence slope in assay [5] is -5e-05 (inactive). Further, the slope in assay [6] was 0.00429 (inactive).

On to `Cc1ccc2[nH]c(=O)c(C(c3nnnn3CCc3ccccc3)N3CCOCC3)cc2c1` (centres undefined), for which, in assay [1], the cell count is 715. Also, the inhibition in assay [1] was -3.9% (inactive); in assay [3], -38.7% (inactive); in assay [7] it was 0.935% (inactive); in assay [8], 26.5% (inactive). Besides, in assay [2], the inhibition of aggregation was 1.1% (inactive). Further, the nuclei count in assay [2] is 99%; in assay [3], 95.6%. Besides, in assay [4], the fluorescence slope was -0.482 (inactive). The NADPH fluorescence slope in assay [5] is -4.6e-05 (inactive). Besides, the slope in assay [6] was 0.0072 (inactive).

Regarding `CCN1CCN(c2nc3c(c(=O)n(C)c(=O)n3C)n2CCSc2ncccn2)CC1`, the cell count in assay [1] is 295. Besides, the inhibition in assay [1] was -0.5% (inactive); in assay [3], -130% (inactive); in assay [7] it was 0.292% (inactive); in assay [8], 13% (inactive). In assay [2], the inhibition of aggregation is -7.5% (inactive). In addition, the nuclei count came out at 97.8% in assay [2] and 116% in assay [3]. Also, the fluorescence slope in assay [4] was -0.506 (inactive). For the same molecule, the NADPH fluorescence slope in assay [5] was -9.3e-06 (inactive). Further, in assay [6], the slope was 0.00522 (inactive).

Source of the values: PubChem BioAssay.
